# Compounds with a hit are over-represented: about 0.44% of the library has one in this group of screens.
# RmlCD inh mix – RmlC/RmlD inhibition, mixture screen; AID 1532; RmlC/RmlD coupled enzyme inhibition, 384-well mixture HTS; 110,000 tested, 0.39% active; inhibition, % at 5.5 µM; in the data active means inhibition above about 30%, passing the limit was not always enough; inconclusive means no clear call, values can overlap the other calls
# YopH PTP inh – YopH (Yersinia) phosphatase inhibition; inhibition, % (test concentration not listed); 140,000 tested, 0.16% active; fluorescence Ex485/Em525; in the data active means inhibition above about 50%
# RmlCD fluor art – counter-screen for RmlC/RmlD inhibitors: fluorescence artifact; shares compounds with RmlCD inh mix; RmlC/RmlD assay fluorescence artifact counter-screen; calls only; 360 tested, 96% active; AID 1696; call rule not given here;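 further: compound alone with no enzyme and no substrates present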
# * hit, by the source's call; i = inactive; ? = inconclusive; nt = not tested or not shown; + = active, no number.
SMILES,RmlCD inh mix,YopH PTP inh,others
Cc1ccc(C(=O)c2c(C)oc3c2C(=O)C(=O)c2ccccc2-3)cc1,-17.1,68.8*,
O=c1[nH]c2ccccc2n1CCCSc1cnc2ccccc2n1,17.8,19.3,
CN(C)CCCNS(=O)(=O)c1ccc(N2CCC(c3ccc(Cl)cc3)=N2)cc1,93.2*,-13.7,RmlCD fluor art=+
NC(=O)c1nn(-c2ccccc2)nc1N,43.5*,3.7,RmlCD fluor art=+
O=C(c1cccc([N+](=O)[O-])c1)N1CCCN(C(=O)c2cccc([N+](=O)[O-])c2)CC1,nt,-30.5,
O=C(OCC(=O)N1CCN(C(=O)c2ccco2)CC1)c1cc(-c2ccc(Cl)c(Cl)c2Cl)nc2ccccc12,-32.5,-11.7,
COC(=O)c1cc(-c2c(C)oc3cc(OC(C)C)ccc3c2=O)c(C)o1,-1.1,-30.2,
C=CCn1c2ccccc2c2nnc(SCN3C(=O)c4ccccc4C3=O)nc21,49.6*,-13.9,RmlCD fluor art=i
Cc1ccc(C)c(S(=O)(=O)N2CCCOC2CNC(=O)C(=O)NCCC2=CCCCC2)c1 (centres undefined),nt,-14.9,
CCOC(=O)C1C(=O)Nc2nc3ccccc3n2C1C(C)C (centres undefined),5.6,-49.6,
CCOCCCn1c(=NC(C)=O)c(C(=O)OCC)cc2c(=O)n3ccccc3nc21,67.1*,7.4,
COc1ccc2oc(=O)c(C(=O)n3ccc(C)n3)cc2c1,110.9*,4.5,RmlCD fluor art=+
CCOC(=O)CNC(=O)Cn1c(C)cc2ccccc2c1=O,5.5,11.8,
O=C(Nc1nc2ccccc2s1)c1cc(-c2ccco2)nc2ccccc12,nt,22.6,
COc1cc2c(cc1OC)-c1cc(OCCN3CCOCC3)nc(=O)n1CC2,61.1*,-57.3,RmlCD fluor art=+
COc1ccc(-c2cc(C(F)(F)F)n3nc(C(=O)N(C)Cc4ccccc4)cc3n2)cc1OC,nt,nt,RmlCD fluor art=+
O=C(c1cc2c(ccc3ccccc32)oc1=O)N1CCCC1,2.9,-15.9,
Cc1cc(OCC(=O)N(C)C)c2c(-c3ccccc3)cc(=O)oc2c1,-8.4,-36.8,
CCN(CC(=O)N1CCCCCC1)S(=O)(=O)c1ccc(Cl)cc1,-0.9,12.6,
CCOC(=O)c1cc2c(=O)n3ccccc3nc2n(CCCOC)c1=NC(=O)C(C)(C)C,21.6,-13.8,
O=C1c2ccccc2C(=O)N1CSc1nnc2c3ccccc3n(CCc3ccccc3)c2n1,-7.3,-17.8,
COc1ccc(-c2oc3ccc(-c4cc(OC)c(OC)c(OC)c4)cc3c2-c2ccc(OC)cc2)cc1,-56.1,nt,
CC[C@H](C)/C=C(C)/C=C/C1=CC2=C(Cl)C(=O)[C@@](C)(OC(C)=O)C(=O)C2=CO1,-13.3,nt,
Cc1c(C(=O)Nc2ccccc2C(=O)N2CCOCC2)cccc1[N+](=O)[O-],nt,-30.1,
CCc1cccc(NC(=O)NC(=O)Cn2nnc(C(=O)OC)c2C(=O)OC)c1,nt,-20.5,
SMILES,RmlCD inh mix,YopH PTP inh,others
Cc1cc(NCCCN(C)C)n2nc(-c3cccs3)cc2n1,-10.2,-17.4,
Cc1ccc(C(=O)NCC(=O)OCC(=O)Nc2ccccc2[N+](=O)[O-])cc1,nt,-21.1,
Cc1cc(=O)oc2cc(OC(=O)c3ccccc3)ccc12,46.0*,nt,RmlCD fluor art=+
c1ccc(-c2csc3ncnc(NCCCN4CCOCC4)c23)cc1,-2.0,50.9*,
N#Cc1c(N)n(CCOC(=O)c2cccc(Br)c2)c2nc3ccccc3nc12,7.4,-26.1,
CCOc1cc(NC(=O)c2ccco2)c(OCC)cc1NC(=O)c1cc(OC)c(OC)c(OC)c1,+,-24.2,RmlCD fluor art=+
O=S(=O)(c1ccc(N2CCC(c3ccc(Cl)cc3)=N2)cc1)N(CCO)CCO,39.5*,4.8,RmlCD fluor art=+
c1ccc(-c2cn3c(n2)SCC3)cc1,-0.3,-15.4,
NC(=O)c1ccc(-c2ncc(-c3ccccc3)o2)cc1,72.9*,-41.9,RmlCD fluor art=+
COc1ccc(C(=O)N/N=C/c2ccc3cccc(OCc4ccccc4)c3n2)cc1,-68.7,-24.0,RmlCD fluor art=i
CCCCCCC(=O)NC(Nc1ccc(S(N)(=O)=O)cc1)C(Cl)(Cl)Cl (centres undefined),-5.0,-3.9,
O=C(c1ccc(F)cc1)n1ccc(-c2cnc(-c3ccccc3)s2)n1,79.6*,-7.9,RmlCD fluor art=+
COc1cc(-c2nc3ccccn3c2/N=C/c2cc(OC)c(OC)c(OC)c2)ccc1O,43.6*,-31.0,RmlCD fluor art=+
O=C(N/N=C/c1ccc2cccc(OCc3ccccc3)c2n1)c1ccc(Br)cc1,-317.0,-16.9,
COc1cc(NC(=O)c2ccco2)c(OC)cc1NC(=O)c1cc(OC)c(OC)c(OC)c1,2.1,-7.5,
Cc1nn(-c2ccccc2)c(C)c1NS(=O)(=O)c1ccccc1,-6.2,-0.5,
CC(=O)Oc1ccc2c(=O)c(-c3ccccc3)c(C)oc2c1,79.5*,nt,RmlCD fluor art=+
CC1CCCCN1C(=S)Nc1ccc2nc3n(c(=O)c2c1)CCCCC3 (centres undefined),nt,-16.8,
N#Cc1c(N)n(CCOC(=O)c2cccc([N+](=O)[O-])c2)c2nc3ccccc3nc12,45.5*,-36.4,RmlCD fluor art=+
Cc1ccc(-c2cc(C(=O)Nc3cc(C)ccc3C)[nH]n2)c(O)c1,-12.4,-21.0,
Cc1ccc(N(C)S(=O)(=O)c2cccc(C(=O)Oc3ccc4c(C)cc(=O)oc4c3)c2)cc1,nt,-20.5,
CC[C@@]1(O)C(=O)OCc2c1cc1n(c2=O)Cc2cc3c(CN(C)C)c(O)ccc3nc2-1,38.0*,nt,RmlCD fluor art=+
Cc1c2ccccc2nc2c(F)c(N(C)C)c(F)c(F)c12,nt,-5.8,
c1ccc(-c2cnc(-c3cccnc3)o2)cc1,19.8,-32.8,
COc1cc(/C=N/NC(=O)Nc2cccc3nsnc23)cc(OC)c1OC,nt,-36.1,
SMILES,RmlCD inh mix,YopH PTP inh,others
O=C(CSc1n[nH]c(-c2ccccc2Br)n1)NCCN1C(=O)CSC1=O,nt,-19.1,
COc1ccc(-c2cc(C(F)(F)F)n3nc(C(=O)Nc4cc(C)on4)cc3n2)cc1OC,nt,-28.0,
CCOc1ccc(N2C(=O)CN=C2Nc2ccccc2F)cc1,2.4,2.7,
C=CCCCCCCCCC(=O)NNC1=CC(=O)CC(C)(C)C1,-10.1,1.9,
Cn1nc(C(=O)NCc2ccccn2)c2ccccc2c1=O,-8.2,-45.6,
CCOC(=O)c1[nH]c2ccc(OCC)cc2c1CCCN1C(=O)c2ccccc2C1=O,nt,-26.4,
CN(C)CCCNS(=O)(=O)c1cc(Cl)ccc1Cl,1.8,-3.3,
c1csc(-c2csc3ncnc(NCCCN4CCOCC4)c23)c1,-10.2,10.8,
CCCC[C@@H]1CNC(=O)C(=O)N1CCc1cccc2ccccc12,1.0,nt,
COc1ccc(-c2c(C(C)=O)c(C)nc3sc4c(=N)n(N)cnc4c23)cc1,nt,-20.1,
CN(C)C(=O)COc1ccc2cc(-c3ccccc3)c(=O)oc2c1,54.7*,17.2,RmlCD fluor art=+
COc1ccc(Cn2c(N)c(C#N)c3nc4ccccc4nc32)cc1,nt,-5.9,
Cc1ccc(Nc2nnc(-c3ccncc3)s2)c(Br)c1,nt,-19.5,
C=CCNC(=S)NNc1nc2c(c(=O)[nH]1)C1(CCCCC1)Cc1ccccc1-2,nt,-10.4,
COC(=O)C1=C(C)N(Cc2ccco2)C(=O)N[C@H]1c1cccc(C(F)(F)F)c1,5.9,-0.6,
COc1ccc(C2NC(=O)c3sc4nc(C)c(C(C)=O)c(-c5ccc(Cl)cc5)c4c3N2)cc1 (centres undefined),51.6*,-33.4,RmlCD fluor art=+
Cc1cccn2c(=O)c3cc(C#N)c(=N)n(CC4CCCO4)c3nc12 (centres undefined),nt,-2.5,
O=C(CSc1ccccc1)N(c1ccc(Br)cc1)c1nccs1,nt,-47.7,
CCOC(=O)N1CCN(C(=O)Cn2c(C)cc3ccccc3c2=O)CC1,-5.9,54.9*,
CN(C)S(=O)(=O)c1cccc(NC(=O)CCNC(=O)c2ccccc2Cl)c1,nt,-9.5,

# High-throughput results deposited in PubChem BioAssay by several laboratories.
